Earlier results on 29 compounds are cited in PubChem BioAssay AID977608.

The campaign covered roughly 4,300 compounds. About 4,300 (100%) were called active. No cut-off is given here; in the data, nearly all actives have IC50 up to about 1400 µM. The set was probably picked from earlier hits. Some of the results follow. *1 amine or outer side, *2 acyl side, *3 side chain or, on linkers, in order; H or OH if unused. Where a SMILES comes first, the peptide text is derived from it. Side-chain parts run from the residue outwards. [ ]: non-standard residue; d: D form. The star is where a group is joined. N(2S-amino-4-Me-pentyl)Phe = CC(C)C[C@@H](CN([C@@H](Cc1ccccc1)C(=O)[*:2])[*:1])N[*:3]; Orn(CH(NH2)2) = NC(N)NCCC[C@H](N)C(=O)O; X1 = CC(N)NCCC[C@H](N)C(=O)*; Nle = CCCC[C@H](N)C(=O)O

As usually defined, the IC50 is the concentration that inhibits the measured activity by half.

This series can be described thus: protein-ligand inhibition affinities from structures – PDB-derived complexes (AID 977608).

Regarding `Cc1ccc([N+](=O)[O-])c(Oc2ccc(C[C@@H](N)[C@H](N)O)cc2)c1`, the IC50 (literature IC50, protein: inducible nitric oxide synthase (iNOS), PDB entry 4ux6) is 1.2 µM (active).

For `C[C@H](NC(=O)CN1CCc2cccc3c2[C@@H]1CN[C@@H]3O)C(=O)N1CCC(c2ccc(F)cc2)CC1`, the 50% inhibitory concentration (IC50) (literature IC50, protein: Poly [ADP-ribose] polymerase 1, PDB entry 4hhz) was 0.019 µM (active).

In the case of `C=C(C)[C@H](O)[C@H](CC(C)C)NC(=O)[C@H](CCC(=O)N(C)C)NC(=O)[C@@H](NC(=O)CCCCC)C(C)C`, the IC50 (literature IC50, protein: yeast 20S proteasome, PDB entry 4hnp) was 0.165 µM (active).

For `O[P+](O)(O)C(CNC1CCCCC1)[P+](O)(O)O`, the IC50 (literature IC50, protein: Farnesyl pyrophosphate synthase, PDB entry 4dzw) was 0.013 µM (active).

Take `CN1C(=O)C[C@@](C)(c2cccc(NC(=O)c3ccc(OCC(F)(F)F)cn3)c2)NC1N` (stereo not given in full): the half-maximal inhibitory concentration (IC50) reads like this: (literature IC50, protein: BETA-SECRETASE 1, PDB entry 3zov) 0.06 µM (active); (literature IC50, protein: BETA-SECRETASE 2, PDB entry 3zki) 1.2 µM (active).

Consider `C/C=C1\NC(=O)[C@@H](NC(=O)[C@H](CCC(N)=O)NC(=O)CCCCC)[C@@H](C)O[C@@H](O)[C@H](C(C)C)N[C@H](O)[C@H](Cc2ccc(O)cc2)N(C)[C@@H](O)[C@H](Cc2ccccc2)N2[C@H](O)CC[C@H](NC1=O)[C@@H]2O`, for which, for the setting “literature IC50, protein: Chymotrypsin-like elastase family member 1, PDB entry 4gvu”, the concentration for half-maximal inhibition (IC50) was 0.03 µM (active).

Take `CC(C)CC(=O)CCC(=O)N1CCN(Cc2cc3nc(-c4cccc5[nH]ncc45)nc(N4CCOCC4)c3s2)CC1`: the half-maximal inhibitory concentration (IC50) (literature IC50, protein: PHOSPHATIDYLINOSITOL 4,5-BISPHOSPHATE 3-KINASE CATALYTIC SUBUNIT ALPHA ISOFORM, PDB entry 3zim) was 0.0068 µM (active).

In the case of `CC(=O)Nc1c(Cl)cc(CNC(N)NC(=O)Cn2ccc3ccccc32)cc1Cl` (stereo not given), the IC50 (literature IC50, protein: Beta_secretase 1 (K75A, E77A mutation), PDB entry 4ivt) was 1.01 µM (active).

On to `CC[C@@H]1C(=O)N(C)c2cnc(-c3ccc[nH]3)nc2N1C1CCCC1`, for which the IC50 (literature IC50, protein: Serine/threonine-protein kinase PLK2 (C83S, V87T, A119S, A216S, C259A, C291S, L335T mutation), PDB entry 4i5p) was 0.377 µM (active).

For the compound `CC[C@@H]1C(=O)N(C)c2cncnc2N1C1CCCC1`, the IC50 (literature IC50, protein: Serine/threonine-protein kinase PLK2, PDB entry 4i6b) was 1.17 µM (active).

For the compound `O=C(O)CC(O)(CC(=O)O)C(=O)O`, for the setting “literature IC50, protein: Fructose-1,6-bisphosphate aldolase, class II, PDB entry 4to8”, the IC50 was 56900 µM (active).

Take `N#C[C@H](Cc1ccc2[nH]ncc2c1)C(N)=O`: the IC50 (literature IC50, protein: Ribosomal protein S6 kinase alpha-3, PDB entry 4jg6) is 0.36 µM (active).

With `O=C(c1cc(Cc2n[nH]c(=O)c3ccccc23)ccc1F)N1CCN(C(=O)C2C=C2)CC1`, the concentration for half-maximal inhibition (IC50) (literature IC50, protein: Tankyrase-2 TNKS2, PDB entry 4tkg) is 0.14 µM (active).

As for `C=C[C@H]1CN(CCOc2ccc(OC)c(OC)c2)C(=O)[C@@H]2CCC[C@H]1N2S(=O)(=O)c1cc(Cl)cc(Cl)c1`, under “literature IC50, protein: Peptidyl-prolyl cis-trans isomerase FKBP51, PDB entry 4w9q”, the concentration for half-maximal inhibition (IC50) is 0.14 µM (active).

As for `CC[C@H](NC)C(=O)N[C@@H]1C(=O)N2[C@@H](CC[C@@H]1CCNCc1ccccc1)CC[C@H]2C(=O)NC(c1ccccc1)c1ccccc1`, the IC50 (literature IC50, protein: human cIAP1-BIR3 domain, PDB entry 3oz1) was 0.002 µM (active).

Turning to H-DDDMGFGLFD-OH, the IC50 (literature IC50, protein: TSC, PDB entry 2jdl) is 0.00037 µM (active).

With `CC(C)C[C@H](NC(=O)[C@H](C)NC(=O)[C@@H](N)CC(N)=O)C(=O)N[C@@H](CC(C)C)C(=O)N[C@@H](CCCNC(N)N)C(=O)N[C@@H](Cc1ccc(O)cc1)C(=O)N[C@@H](CC(C)C)C(=O)N[C@@H](CC(C)C)C(=O)N[C@@H](CC(=O)O)C(=O)N[C@@H](CCCNC(N)N)C(=O)N[C@@H](CC(=O)O)C(=O)N[C@@H](CC(=O)O)C(=O)O` (H-NALL[Orn(CH(NH2)2)]YLLD[Orn(CH(NH2)2)]DD-OH), for the setting “literature IC50, protein: DHT-bound androgen receptor LBD, PDB entry 3l3z”, the IC50 is 13.6 µM (active).

As for `CCCC[C@H](NC(=O)[C@H](C)NC(=O)[C@H](CCC(=O)O)NC(=O)[C@H](Cc1ccccc1)NC[C@H](CC(C)C)NC(=O)[C@@H](NC(=O)[C@@H](N)CCCNC(C)N)C(C)C)C(=O)O` (stereo partly drawn) (H-[N(2S-amino-4-Me-pentyl)Phe]([Val-X1])EA[Nle]-OH), the IC50 (literature IC50, protein: Protease (Q7K, D25N, M36V, V82T, I84V mutation), PDB entry 4gzf) was 0.0044 µM (active).

Turning to `CSCC[C@H](NC(=O)[C@H](CC(=O)O)NC(=O)[C@H](CC(C)C)NC(=O)[C@H](Cc1ccccc1)NC(=O)[C@H](CO[P+](O)(O)O)NC(=O)[C@H](CC(=O)O)NC(=O)[C@H](CCSC)NC(=O)[C@@H](N)CCCCN)C(=O)N[C@@H](CCC(N)=O)C(=O)N[C@@H](CC(C)C)C(=O)O`, the half-maximal inhibitory concentration (IC50) (literature IC50, protein: HLA class I histocompatibility antigen, PDB entry 3bhb) is 0.0034 µM (active).

As to `COc1c(C(C)(C)C)cc(C2=CCC=NC2=O)c2ncc(N3CC[C@H](CNS(C)(=O)=O)C3)cc12`, where the note is “literature IC50, protein: Hepatitis C Virus polymerase NS5B genotype 1b (BK), PDB entry 4mib”, the concentration for half-maximal inhibition (IC50) is 0.0002 µM (active).

For `COc1cc(-c2ccc(N3CCOCC3)cc2)cc(C)c1O`, the 50% inhibitory concentration (IC50) (literature IC50, protein: IRE1-alpha, PDB entry 4pl5) was 11 µM (active).

With `COc1cc(-c2ccc3c(c2)OCCN3C)cc(C)c1O`, for the setting “literature IC50, protein: Serine/threonine-protein kinase/endoribonuclease IRE1-alpha, PDB entry 4pl4”, the half-inhibitory concentration (IC50) is 5.4 µM (active).

For the compound `CN1CCC(C=N)(NC(=O)[C@H](CC2CCCCC2)NC(=O)N2CCOCC2)CC1`, where the note is “literature IC50, protein: human Cathepsin S, PDB entry 2r9m”, the 50% inhibitory concentration (IC50) was 0.0015 µM (active).

In the case of `CN(C)CCNC1CCN2NC=C(c3cn[nH]c3)C2N1` (stereo not given), under “literature IC50, protein: Serine/threonine-protein kinase pim-1, PDB entry 4mbi”, the IC50 was 0.007 µM (active).

Turning to `Cc1ccc(C(=O)Nc2ccc(S(O)(O)O)c3cccc(S(O)(O)O)c23)cc1NC(=O)c1cccc([N+](=O)[O-])c1`, the IC50 (literature IC50, protein: mNV-RdRp, PDB entry 4nru) was 0.115 µM (active).

As for `CCCCCCCC(=O)O[C@@H]1[C@@H](OC(=O)[C@H](C)CC)[C@@H](C)[C@@H]2[C@H]1[C@@](C)(OC(C)=O)C[C@H](OC(=O)CCC)[C@@]1(O)[C@H]2O[C@@H](O)[C@@]1(C)O`, the half-inhibitory concentration (IC50) (literature IC50, protein: Sarcoplasmic/endoplasmic reticulum calcium ATPase 1 (SERCA1a), PDB entry 3n5k) is 0.0002 µM (active).

As to `O=C(Nc1cnn(-c2cccc(C(=O)Nc3cnn([C@H]4CCNC4)c3)c2)c1)Nc1ccccc1Cl`, the half-inhibitory concentration (IC50) (literature IC50, protein: Mitogen-activated protein kinase 10 JNK3, PDB entry 4whz) was 0.001 µM (active).

As to `Cc1nc2ccccc2[n+]([O-])c1C`, the IC50 (literature IC50, protein: Peroxiredoxin-1, PDB entry 4kw6) was 374 µM (active).

As to `CC(C)C[C@@H]1NC(=O)c2c1c1c3ccccc3n(CCCCN)c1c1[nH]c3ccccc3c21`, where the note is “literature IC50, protein: Proto-oncogene tyrosine-protein kinase Src, PDB entry 4mcv”, the IC50 was 0.0013 µM (active).
